This is a sample that favours compounds with a hit; in the whole collection about 6.5% have one here.
PMK inhibit = S. pneumoniae PMK inhibitors, primary screen, biochemical, mevalonate pathway, pilot trial included; phosphomevalonate kinase (Streptococcus pneumoniae D39); purified PMK, PK/LDH-coupled NADH absorbance 340 nm; inhibition, % at 10 µM; actives 0.49% (n = 65,000); AID 539, 2006;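 active means top-ranked compounds by inhibition in the single 10 µM screen, taking a fixed number of the strongest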;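 further: 0% = full reaction with DMSO carrier and 100% = background rate without enzyme reaction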
Abs 340nm = compound light absorbance at 340 nm, profiling panel, artefact control, biochemical, MLSMR library, data from PS, PMK, MK assays. compound absorbance at 340 nm, fold over control. 65,000 tested, under 10 active. fold change at 10 µM;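 active means at 10 µM dose, initial 340 nm absorbance at least 2 fold that of control wells; inactive means change under 2 fold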;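 further: initial absorbance extrapolated from kinetic A340 decline of NADH oxidation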
DPM-DC inhibit = S. pneumoniae DPM-DC inhibitors, primary screen, biochemical, PK/LDH-coupled NADH fluorescence. diphosphomevalonate decarboxylase (Streptococcus pneumoniae D39). purified DPM-DC. calls only at 10 µM. actives 0.49% (n = 65,000). AID 556, 2006;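 active means the 320 compounds with the highest percent inhibition in the single-dose primary screen, excluding strongly autofluorescent ones, cut at about 32% in these data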;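 further: kinetic rate of NADH fluorescence loss reporting ADP formed by the decarboxylase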
Spn MK inh = S. pneumoniae MK inhibitors, primary screen, biochemical, PK/LDH-coupled NADH absorbance. inhibition, % at 10 µM. purified MK, PK/LDH-coupled NADH absorbance 340 nm. actives 0.48% (n = 65,000). AID 555, 2006;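 active means ranked among the strongest by inhibition in the single 10 µM screen, a fixed top-ranked set picked for dose follow-up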
NADH enzymes = inhibitors of PK/LDH coupling enzymes, profiling panel, artefact control, biochemical, MLSMR library. coupled PK/LDH NADH assays, four targets. IC50, µM (titrated, usually from 10 µM), for the others: at the top dose inhibition. actives 0.02% (n = 65,000);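 active means single-dose screening hits from any of four coupled enzyme assays that gave an IC50 when retested across doses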;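 further: the DPM-DC format reads NADH fluorescence rather than 340 nm absorbance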
Fluor 339 460 = intrinsic fluorescence of library compounds, ex339/em460 – biochemical, MLSMR library, data from DPM-DC assay, artefact control, profiling panel | compound autofluorescence, ex339/em460 nm, NADH buffer; active compounds read high; 1 = no-compound wells, NADH background | AID 709, 2007 | fluorescence fold increase at 10 µM | actives 5.5% (n = 65,000);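 active means at 10 µM, mean starting fluorescence two-fold or more over control wells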;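 further: signal is the first read of a kinetic run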
Numbers without * were called inactive; i = inactive; . = no result given; + = active, no number.

SMILES	PMK inhibit	Abs 340nm	DPM-DC inhibit	Spn MK inh	NADH enzymes	Fluor 339 460
CCc1cc2c(CN3CCN(C)CC3)cc(=O)oc2cc1O	6.0	1.05	.	9.0	8.0%	3.75*
COc1ccccc1C(=O)NCCn1ccc2ccccc21	8.0	1	i	8.0	5.0%	1.06
COc1ccc(-c2oc3ncn4nc(Cc5ccccc5)nc4c3c2-c2ccc(OC)cc2)cc1	0.0	1.11	.	2.0	1.0%	2.37*
COc1cc(CN2CCC(C(=O)NC3CCCC3)CC2)ccc1O	7.0	1	.	5.0	3.0%	2.04*
Cc1ccc(NC(=O)CSc2nnc(-c3ccncc3)n2C)cc1C	15.0	1.01	i	0.0	1.0%	1.03
CCOC(=O)N1CCC(NC(=O)CN2C(=O)CCSc3ccccc32)CC1	4.0	0.98	i	11.0	2.0%	1.04
Cc1ccc(OCCCN(C)C)c(Br)c1	13.0	1.05	i	45.0*	19.0%	1.1
O=C1NC(=O)[C@@H]2C3c4ccccc4C=CN3[C@H](C(=O)c3cccs3)[C@H]12 (stereo partly drawn)	8.0	1.02	i	9.0	6.0%	1.14
CCOc1ccc(-c2cc(C(=O)N3CCN(c4ccccn4)CC3)c3ccccc3n2)cc1	12.0	0.98	i	0.0	4.0%	1.55
Cc1ccc(-n2nnnc2SCCNS(=O)(=O)c2ccccc2)cc1C	8.0	1.02	i	11.0	6.0%	1.11
Cc1c(Cc2ccccc2)c(=O)oc2cc(OCc3nn[nH]n3)ccc12	8.0	1.13	.	0.0	4.0%	3.8*
C=CCn1c(SCc2cccc(C#N)c2)nnc1-c1ccccc1O	0.0	1	i	8.0	1.0%	1.04
CC(O)COc1ccc(/C(=N/O)c2ccccc2)cc1 (stereo not drawn)	0.0	1.03	+	18.0	22.0%	1.04
CCCCn1c(NC(C)=O)c(C#N)c2nc3ccccc3nc21	15.0	1.12	.	11.0	13.0%	3.83*
CN(C)c1nc(-c2ccccc2)c2cnn(Cc3ccccc3)c2n1	8.0	1.03	.	10.0	9.0%	2.14*
O=C(CN(C(=O)CNS(=O)(=O)c1ccccc1)C1CCCC1)NCc1ccco1	25.0*	0.99	i	0.0	8.0%	1
CCS(=O)(=O)NCc1csc(C)n1	13.0	0.97	i	4.0	6.0%	1.07
COc1ccccc1/C=C/CN1CCOCC1	0.0	1.03	i	44.0*	15.0%	1.13
Cc1ccc(S(=O)(=O)N2CCOCC2)cc1C(=O)Nc1ccccn1	16.0	0.97	i	0.0	10.0%	1
CCOC(=O)N1CCN(C(=O)c2ccc3c(=O)n(CCOC)c(=O)[nH]c3c2)CC1	0.0	1.08	i	9.0	5.0%	1.2
CCCS(=O)(=O)N1CCCC(C(=O)NCCc2ccc(OC)c(OC)c2)C1 (stereo not drawn)	7.0	1.01	i	0.0	2.0%	1.12
COC(=O)CCS(=O)(=O)c1ccc(Cl)c(Cl)c1	4.0	1.05	i	11.0	8.0%	1.06
CCOC(=O)COc1ccc(S(=O)(=O)NCCC2=CCCCC2)cc1	4.0	1.04	i	5.0	6.0%	1.05
CCc1ccc2[nH]c(=O)c(CN(CCCN3CCOCC3)C(=O)Nc3ccccc3)cc2c1	11.0	1.02	i	5.0	5.0%	1.35
CCOC(=O)CN(C(=O)CSc1nnc2c(n1)[nH]c1ccc(OC)cc12)c1ccc(F)cc1	7.0	1	i	10.0	6.0%	1.1
SMILES	PMK inhibit	Abs 340nm	DPM-DC inhibit	Spn MK inh	NADH enzymes	Fluor 339 460
CCOc1ccccc1Nc1nc2ccccc2n2cnnc12	15.0	1.05	.	10.0	13.0%	2.09*
COc1cc(OC)cc(-c2nc(-c3ccccc3)no2)c1	4.0	1.02	i	10.0	6.0%	1.17
O=C(c1noc2c1CCCC2)N1CCOCC1	8.0	1	i	11.0	10.0%	0.87
CCOC(=O)N1CCC(NC(=O)c2cc3c(-c4cccc(OC)c4)nn(C)c3s2)CC1	9.0	1.01	i	5.0	12.0%	3.87*
Cc1nc(SCC(=O)N2CCN(c3ccccc3)CC2)c2c(=O)n(C)c(=O)n(C)c2n1	0.0	1.05	i	0.0	0.0%	1.13
CCOC(=O)N1CCN(C(=O)CN(c2ccc(OCc3ccccc3)cc2)S(C)(=O)=O)CC1	0.0	1.05	i	1.0	1.0%	1.09
CSCC[C@H](NC(=O)OC(C)(C)C)c1nnc(SCC(=O)N(C)C)o1	8.0	1.05	i	3.0	4.0%	1.09
COCCCNC(=O)CCCn1c(=O)[nH]c2ccccc2c1=O	13.0	0.99	i	2.0	5.0%	1.11
Cc1cccc(C2Nc3ccccc3C(=O)N2CCc2ccccc2)n1 (stereo not drawn)	7.0	1.03	.	7.0	7.0%	2.18*
O=C(CN(C(=O)CNS(=O)(=O)c1ccccc1)c1ccc2c(c1)OCCO2)NCc1ccco1	19.0	1.01	i	6.0	8.0%	1.09
COc1cccc(-c2nn(C)c3sc(C(=O)NCc4ccco4)cc23)c1	7.0	1	i	10.0	6.0%	3.02*
CCCC(=O)N(Cc1cc2cc(C)ccc2[nH]c1=O)c1ccccc1OC	3.0	1.08	i	3.0	2.0%	1.29
COc1ccc(-c2nnc(Nc3nc4c(OC)cccc4s3)o2)cc1	12.0	1.23	i	0.0	8.0%	1.97
COc1nc(-c2ccc(Cl)cc2)ccc1-c1noc(-c2ccncc2)n1	11.0	1	i	13.0	7.0%	2.75*
Cc1nc2c(-c3ccccc3)c(C)nn2c(C)c1CCC(=O)N1CCOCC1	8.0	1.08	i	6.0	5.0%	1.18
CCOC(=O)N1CCN(C(=O)Cn2nc(-c3ccc(Cl)cc3)ccc2=O)CC1	25.0*	1	i	0.0	8.0%	1.15
CCc1cc(/C(Cc2ccc3ccccc3n2)=N\O)c(O)cc1O	5.0	1.06	+	0.0	20.0%	0.48
Cc1ccc2c(c1)N(CC(=O)OC(CC(C)C)C(=O)NC1CCCC1)C(=O)CO2 (stereo not drawn)	4.0	1	i	11.0	5.0%	1.13
COc1ccccc1CC(=O)N(CCC#N)CCC#N	0.0	1.03	i	4.0	3.0%	1.08
COCCn1c(N)c(C(=O)NCc2cccs2)c2nc3ccccc3nc21	8.0	1.05	.	4.0	6.0%	3.68*
